Measured values published in PubChem BioAssay AID1159580 (chemical genetic matrix, 2015).
The whole screen tested about 5,500 compounds, of which about 2,000 (36%) were called active. Another 18% or so got no clear call; they are omitted. The list shows a part of the results. Values without a mark were called inactive. Cut-off read from the data, not from the text of the source: active = normalized growth mostly below about 0.91 (no sharp cut-off); inconclusive = no clear call, values can overlap the other calls; inactive = mostly above about 0.92.

Assay: chemical genetic growth profiling, strain panel (AID 1159580);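 note: tested at 20 µM; growth read once vehicle control cultures reached saturation at 30 °C; 1 = growth at the plate median or of vehicle wells; lower values mean less growth of the strain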
Details: growth OD

## ClC1=C(Cl)C2(Cl)C3C4C=CC(C4)C3C1(Cl)C2(Cl)Cl (configuration not stated)
S. cerevisiae deletion strains, locus YJR075W, strain HOC1, stronger effect = lower value
  normalized growth: 1.01
S. cerevisiae deletion strains, locus YKL009W, strain mrt4, stronger effect = lower value
  normalized growth: 0.953
S. cerevisiae deletion strains, locus YKL068W, stronger effect = lower value
  normalized growth: 0.996
S. cerevisiae deletion strains, locus YKL085W, strain MDH1 (second series), stronger effect = lower value
  normalized growth: 0.996
S. cerevisiae deletion strains, locus YKL085W, strain MDH1, stronger effect = lower value
  normalized growth: 0.996
S. cerevisiae deletion strains, locus YKL160W, strain elf1, stronger effect = lower value
  normalized growth: 0.998
S. cerevisiae deletion strains, locus YKL190W, strain CNB1, stronger effect = lower value
  normalized growth: 1
S. cerevisiae deletion strains, locus YKR001C, strain vps1, stronger effect = lower value
  normalized growth: 0.998
S. cerevisiae deletion strains, locus YKR026C, strain gcn3, stronger effect = lower value
  normalized growth: 0.997
S. cerevisiae deletion strains, locus YKR091W, strain srl3, stronger effect = lower value
  normalized growth: 0.996
S. cerevisiae deletion strains, locus YLL001W, strain dnm1, stronger effect = lower value
  normalized growth: 0.998
S. cerevisiae deletion strains, locus YLL026W, stronger effect = lower value
  normalized growth: 1
S. cerevisiae deletion strains, locus YLL041C, strain sdh2, stronger effect = lower value
  normalized growth: 0.994
S. cerevisiae deletion strains, locus YLR027C, strain aat2, stronger effect = lower value
  normalized growth: 1.01
S. cerevisiae deletion strains, locus YLR039C, strain RIC1, stronger effect = lower value
  normalized growth: 0.942
S. cerevisiae deletion strains, locus YLR058C, strain SHM2, stronger effect = lower value
  normalized growth: 0.991
S. cerevisiae deletion strains, locus YLR102C, strain apc9, stronger effect = lower value
  normalized growth: 1
S. cerevisiae deletion strains, locus YLR113W, strain HOG1, stronger effect = lower value
  normalized growth: 0.892
S. cerevisiae deletion strains, locus YLR221C, strain rsa3, stronger effect = lower value
  normalized growth: 0.985
S. cerevisiae deletion strains, locus YLR258W, strain gsy2, stronger effect = lower value
  normalized growth: 0.997
S. cerevisiae deletion strains, locus YLR262C, strain YPT6 (second series), stronger effect = lower value
  normalized growth: 0.94
S. cerevisiae deletion strains, locus YLR262C, strain YPT6, stronger effect = lower value
  normalized growth: 0.859
S. cerevisiae deletion strains, locus YLR268W, strain sec22, stronger effect = lower value
  normalized growth: 0.98
S. cerevisiae deletion strains, locus YLR320W, strain mms22, stronger effect = lower value
  normalized growth: 0.994
S. cerevisiae deletion strains, locus YLR330W, strain CHS5, stronger effect = lower value
  normalized growth: 1
S. cerevisiae deletion strains, locus YLR342W, strain FKS1 (second series), stronger effect = lower value
  normalized growth: 0.916
S. cerevisiae deletion strains, locus YLR342W, strain FKS1, stronger effect = lower value
  normalized growth: 0.995
S. cerevisiae deletion strains, locus YLR357W, strain rsc2, stronger effect = lower value
  normalized growth: 1.02
S. cerevisiae deletion strains, locus YLR370C, strain arc18, stronger effect = lower value
  normalized growth: 0.997
S. cerevisiae deletion strains, locus YLR371W, strain rom2, stronger effect = lower value
  normalized growth: 0.981
S. cerevisiae deletion strains, locus YLR384C, strain iki3, stronger effect = lower value
  normalized growth: 0.988
S. cerevisiae deletion strains, locus YLR418C, strain cdc73, stronger effect = lower value
  normalized growth: 0.894
S. cerevisiae deletion strains, locus YML016C, strain PPZ1, stronger effect = lower value
  normalized growth: 0.998
S. cerevisiae deletion strains, locus YML032C, strain rad52, stronger effect = lower value
  normalized growth: 0.976
S. cerevisiae deletion strains, locus YML120C, strain ndi1, stronger effect = lower value
  normalized growth: 1
S. cerevisiae deletion strains, locus YML124C, strain tub3, stronger effect = lower value
  normalized growth: 0.984
S. cerevisiae deletion strains, locus YMR058W, strain fet3, stronger effect = lower value
  normalized growth: 0.999
S. cerevisiae deletion strains, locus YMR078C, strain ctf18, stronger effect = lower value
  normalized growth: 0.979
S. cerevisiae deletion strains, locus YMR125W, strain sto1, stronger effect = lower value
  normalized growth: 1
S. cerevisiae deletion strains, locus YMR129W, stronger effect = lower value
  normalized growth: 0.998
S. cerevisiae deletion strains, locus YMR205C, strain PFK2, stronger effect = lower value
  normalized growth: 0.99
S. cerevisiae deletion strains, locus YMR223W, strain ubp8, stronger effect = lower value
  normalized growth: 0.949
S. cerevisiae deletion strains, locus YMR231W, strain pep5, stronger effect = lower value
  normalized growth: 0.982
S. cerevisiae deletion strains, locus YMR263W, strain SAP30, stronger effect = lower value
  normalized growth: 0.999
S. cerevisiae deletion strains, locus YMR307W, strain GAS1, stronger effect = lower value
  normalized growth: 1.07
S. cerevisiae deletion strains, locus YNL067W, strain RPL9B, stronger effect = lower value
  normalized growth: 1
S. cerevisiae deletion strains, locus YNL071W, strain lat1, stronger effect = lower value
  normalized growth: 1.01
S. cerevisiae deletion strains, locus YNL128W, strain TEP1, stronger effect = lower value
  normalized growth: 0.992
S. cerevisiae deletion strains, locus YNL153C, strain GIM3, stronger effect = lower value
  normalized growth: 1.01
S. cerevisiae deletion strains, locus YNL183C, strain NPR1, stronger effect = lower value
  normalized growth: 0.951
S. cerevisiae deletion strains, locus YNL209W, strain ssb2, stronger effect = lower value
  normalized growth: 0.997
S. cerevisiae deletion strains, locus YNL233W, strain BNI4, stronger effect = lower value
  normalized growth: 0.986
S. cerevisiae deletion strains, locus YNL248C, strain rpa49, stronger effect = lower value
  normalized growth: 1.01
S. cerevisiae deletion strains, locus YNL250W, strain rad50, stronger effect = lower value
  normalized growth: 0.99
S. cerevisiae deletion strains, locus YNL271C, strain bni1, stronger effect = lower value
  normalized growth: 0.99
S. cerevisiae deletion strains, locus YNL298W, strain CLA4, stronger effect = lower value
  normalized growth: 0.981
S. cerevisiae deletion strains, locus YNL307C, strain MCK1, stronger effect = lower value
  normalized growth: 0.48 (active)
S. cerevisiae deletion strains, locus YNL322C, strain KRE1 (second series), stronger effect = lower value
  normalized growth: 0.97
S. cerevisiae deletion strains, locus YNL322C, strain KRE1, stronger effect = lower value
  normalized growth: 1
S. cerevisiae deletion strains, locus YNR049C, strain mso1, stronger effect = lower value
  normalized growth: 0.995
S. cerevisiae deletion strains, locus YNR052C, strain pop2, stronger effect = lower value
  normalized growth: 0.979
S. cerevisiae deletion strains, locus YOL006C, strain TOP1, stronger effect = lower value
  normalized growth: 0.969
S. cerevisiae deletion strains, locus YOL012C, strain htz1
  normalized growth: 1.09
S. cerevisiae deletion strains, locus YOL147C, strain pex11, stronger effect = lower value
  normalized growth: 0.996
S. cerevisiae deletion strains, locus YOR001W, strain rrp6, stronger effect = lower value
  normalized growth: 0.993
S. cerevisiae deletion strains, locus YOR061W, strain CKA2, stronger effect = lower value
  normalized growth: 1
S. cerevisiae deletion strains, locus YOR069W, strain VPS5, stronger effect = lower value
  normalized growth: 0.996
S. cerevisiae deletion strains, locus YOR070C, strain gyp1, stronger effect = lower value
  normalized growth: 0.982
S. cerevisiae deletion strains, locus YOR080W, strain dia2, stronger effect = lower value
  normalized growth: 0.989
S. cerevisiae deletion strains, locus YOR083W, strain WHI5, stronger effect = lower value
  normalized growth: 0.991
S. cerevisiae deletion strains, locus YOR106W, strain vam3, stronger effect = lower value
  normalized growth: 0.97
S. cerevisiae deletion strains, locus YOR136W, strain idh2, stronger effect = lower value
  normalized growth: 0.98
S. cerevisiae deletion strains, locus YOR144C, strain elg1, stronger effect = lower value
  normalized growth: 0.991
S. cerevisiae deletion strains, locus YOR184W, strain ser1, stronger effect = lower value
  normalized growth: 0.911
S. cerevisiae deletion strains, locus YOR231W, strain MKK1, stronger effect = lower value
  normalized growth: 1.04
S. cerevisiae deletion strains, locus YOR265W, strain rbl2, stronger effect = lower value
  normalized growth: 0.991
S. cerevisiae deletion strains, locus YOR270C, strain vph1, stronger effect = lower value
  normalized growth: 0.967
S. cerevisiae deletion strains, locus YOR290C, strain snf2, stronger effect = lower value
  normalized growth: 0.991
S. cerevisiae deletion strains, locus YOR316C, strain cot1, stronger effect = lower value
  normalized growth: 1
S. cerevisiae deletion strains, locus YPL051W, strain arl3, stronger effect = lower value
  normalized growth: 1.01
S. cerevisiae deletion strains, locus YPL055C, strain LGE1, stronger effect = lower value
  normalized growth: 0.99
S. cerevisiae deletion strains, locus YPL078C, strain atp4, stronger effect = lower value
  normalized growth: 1
S. cerevisiae deletion strains, locus YPL106C, strain sse1, stronger effect = lower value
  normalized growth: 1
S. cerevisiae deletion strains, locus YPL240C, strain hsp82, stronger effect = lower value
  normalized growth: 1
S. cerevisiae deletion strains, locus YPL241C, strain CIN2, stronger effect = lower value
  normalized growth: 1.01
S. cerevisiae deletion strains, locus YPL256C, strain CLN2, stronger effect = lower value
  normalized growth: 1.04
S. cerevisiae deletion strains, locus YPR119W, strain clb2, stronger effect = lower value
  normalized growth: 0.987
S. cerevisiae deletion strains, locus YPR141C, strain kar3, stronger effect = lower value
  normalized growth: 0.982
S. cerevisiae deletion strains, locus YPR163C, strain tif3, stronger effect = lower value
  normalized growth: 0.981
S. cerevisiae deletion strains, locus YPR167C, strain met16, stronger effect = lower value
  normalized growth: 0.977
S. cerevisiae deletion strains, strain wtn01, stronger effect = lower value
  normalized growth: 0.983
S. cerevisiae strains, strain wild type, stronger effect = lower value
  normalized growth: 1.01
